In PubChem BioAssay:
Activity calls are given as the source filed them.

What was measured:
[1] = E. coli DRC41 culture turbidity changes, primary screen, E. coli filamentation inducer project, strain DRC41, OD650, 48 h (AID 1152);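 note: E. coli MC1000 strain DRC41 lacking acrAB efflux pump and sulA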; settings: E. coli DRC41 (acrAB sulA), higher = more signal, called active from +8 up or from −8 down
[2] = small-molecule binders of probe aLefty1, primary screen, biochemical, small-molecule microarray, 635/667 nm fluorescence (AID 1153); settings: higher = more signal;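 note: score merges spot fluorescence with signal-to-noise ratio from the scanned slide images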
[3] = PSAC antagonists in infected red cells, primary screen, cell-based, P. falciparum Indochina, OD700, 1 h (AID 1154); settings: P. falciparum Indochina infected RBC osmotic lysis, higher = more signal, called active from +8 up or from −8 down
[4] = PSAC antagonists in infected red cells, primary screen, cell-based, P. falciparum Indochina, OD700, 2 h (AID 1155);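 note: lysis reports solute entry through the parasite surface anion channel PSAC; channel blockers reduce lysis of infected cells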; settings: P. falciparum Indochina infected erythrocytes, osmotic lysis OD700; higher = more signal, called active from +8 up or from −8 down
[5] = osmotic lysis modulators in infected erythrocytes, primary screen, PSAC antagonist project, cell-based, P. falciparum Indochina, OD700, 3 h (AID 1156); settings: higher = more signal, called active from +8 up or from −8 down
[6] = PSAC antagonists in infected red cells, primary screen, cell-based, P. falciparum Indochina, OD700, 18 h (AID 1157); settings: P. falciparum Indochina infected erythrocytes, osmotic lysis OD700, 18 h; higher = more signal, called active from +8 up or from −8 down
[7] = modulators of S6 phosphorylation in cells, primary screen, cell-based, A549, cytoblot, luminescence, serum-stimulated (AID 1158); settings: A549 phospho-S6 cytoblot, 5 h, higher = more signal;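 note: serum-stimulated A549 lung adenocarcinoma cells; signal is phosphorylated S6 detected by cytoblot immunostaining with HRP secondary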
[8] = biological target: NADPH oxidase 2 (Homo sapiens) (UniProt P04839); test: NOX2-dependent H2O2 signal modulators, primary screen, NOX inhibitor project, cell-based, HEK293-NOX2, PMA-stimulated, Amplex Red fluorescence (AID 1159); settings: 45 min, higher = more signal, called active from +8 up or from −8 down; note: test concentration not given here
Sequence of NADPH oxidase 2 (Homo sapiens) (P04839 whole entry, looked up): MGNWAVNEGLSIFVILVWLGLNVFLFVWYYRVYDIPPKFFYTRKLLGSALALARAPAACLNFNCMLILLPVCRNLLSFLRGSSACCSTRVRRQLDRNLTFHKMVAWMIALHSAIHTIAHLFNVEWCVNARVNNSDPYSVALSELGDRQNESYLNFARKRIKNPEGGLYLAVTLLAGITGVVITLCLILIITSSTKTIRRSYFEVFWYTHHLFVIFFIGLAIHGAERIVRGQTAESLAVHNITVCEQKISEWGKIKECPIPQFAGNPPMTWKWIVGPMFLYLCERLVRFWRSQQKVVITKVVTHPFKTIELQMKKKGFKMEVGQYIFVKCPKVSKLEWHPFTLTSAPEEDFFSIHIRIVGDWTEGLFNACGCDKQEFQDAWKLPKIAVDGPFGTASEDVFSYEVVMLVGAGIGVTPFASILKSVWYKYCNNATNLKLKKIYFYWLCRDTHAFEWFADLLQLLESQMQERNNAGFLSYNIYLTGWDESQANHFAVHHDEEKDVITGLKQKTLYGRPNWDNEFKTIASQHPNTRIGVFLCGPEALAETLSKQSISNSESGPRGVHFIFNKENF

[9] = biological target: NADPH oxidase 4 (Homo sapiens) (UniProt Q9NPH5); test: NOX4-dependent H2O2 signal modulators, primary screen, NOX inhibitor project, cell-based, HEK293-NOX4, tetracycline-induced, Amplex Red fluorescence (AID 1160); settings: 45 min, higher = more signal, called active from +8 up or from −8 down
Sequence of NADPH oxidase 4 (Homo sapiens) (Q9NPH5 whole entry, looked up): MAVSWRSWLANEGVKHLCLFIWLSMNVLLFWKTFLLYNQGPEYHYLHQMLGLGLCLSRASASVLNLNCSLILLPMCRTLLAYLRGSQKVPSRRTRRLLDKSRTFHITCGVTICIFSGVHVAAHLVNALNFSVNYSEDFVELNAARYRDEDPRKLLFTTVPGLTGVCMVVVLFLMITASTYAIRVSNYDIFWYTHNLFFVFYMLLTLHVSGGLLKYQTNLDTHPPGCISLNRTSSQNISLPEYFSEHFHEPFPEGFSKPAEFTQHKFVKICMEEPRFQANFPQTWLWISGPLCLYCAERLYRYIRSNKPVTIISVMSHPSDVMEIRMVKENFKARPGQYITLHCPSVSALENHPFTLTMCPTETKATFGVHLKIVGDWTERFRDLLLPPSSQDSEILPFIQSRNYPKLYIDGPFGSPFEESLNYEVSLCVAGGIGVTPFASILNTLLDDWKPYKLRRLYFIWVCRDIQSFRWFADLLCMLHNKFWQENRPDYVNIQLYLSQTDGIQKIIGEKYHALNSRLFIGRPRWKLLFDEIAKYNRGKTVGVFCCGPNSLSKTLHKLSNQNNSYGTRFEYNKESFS

[10] = biological target: NADPH oxidase 5 (Homo sapiens) (UniProt Q96PH1); test: NOX5-dependent H2O2 signal modulators, primary screen, NOX inhibitor project, cell-based, HEK293-NOX5, Amplex Red fluorescence (AID 1161); settings: HEK293-NOX5, ionomycin, 45 min, higher = more signal
Sequence of NADPH oxidase 5 (Homo sapiens) (Q96PH1 whole entry, looked up): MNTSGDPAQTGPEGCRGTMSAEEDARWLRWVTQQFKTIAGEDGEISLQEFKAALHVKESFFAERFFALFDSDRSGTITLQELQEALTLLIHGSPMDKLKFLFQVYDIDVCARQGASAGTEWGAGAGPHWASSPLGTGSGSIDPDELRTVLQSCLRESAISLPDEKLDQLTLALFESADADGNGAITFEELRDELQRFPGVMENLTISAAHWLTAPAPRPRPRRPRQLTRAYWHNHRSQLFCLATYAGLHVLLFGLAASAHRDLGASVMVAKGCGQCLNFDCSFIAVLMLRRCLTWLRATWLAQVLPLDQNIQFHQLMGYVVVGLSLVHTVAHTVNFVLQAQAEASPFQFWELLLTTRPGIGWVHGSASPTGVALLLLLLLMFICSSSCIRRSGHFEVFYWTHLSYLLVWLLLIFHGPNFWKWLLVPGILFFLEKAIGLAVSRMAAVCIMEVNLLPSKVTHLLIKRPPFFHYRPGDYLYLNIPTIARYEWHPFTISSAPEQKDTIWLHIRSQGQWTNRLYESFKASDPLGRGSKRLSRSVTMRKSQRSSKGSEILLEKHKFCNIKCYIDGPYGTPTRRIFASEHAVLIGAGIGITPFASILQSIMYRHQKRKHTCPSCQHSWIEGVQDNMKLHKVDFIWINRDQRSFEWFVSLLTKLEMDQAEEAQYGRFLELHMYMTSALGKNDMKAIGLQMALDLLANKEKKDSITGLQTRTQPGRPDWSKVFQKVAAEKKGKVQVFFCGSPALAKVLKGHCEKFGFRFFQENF

[11] = A549 cell viability effects, profiling panel, calcein-AM fluorescence, 48 h, basal (AID 1162); settings: higher = more signal; note: test concentration not given here
[12] = adipocyte viability effects, profiling panel, cell-based, 3T3-L1 adipocytes, calcein-AM fluorescence, 48 h, basal (AID 1163); settings: 3T3-L1 adipocytes viability, higher = more signal; note: test concentration not given here
[13] = HepG2 cell viability effects, profiling panel, calcein-AM fluorescence, 48 h, basal (AID 1164); settings: higher = more signal; note: test concentration not given here
[14] = MM1S cell viability effects, profiling panel, calcein-AM fluorescence, 48 h, basal (AID 1165); settings: higher = more signal;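 note: viability of MM1S multiple myeloma cells under basal unstimulated conditions; test concentration not given here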
[15] = basal RPMI8226 viability, no added stimulus, profiling panel, cell-based, calcein-AM fluorescence, 48 h, PK04 Diversity Set (AID 1166); settings: RPMI8226 myeloma viability, higher = more signal;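 note: cells grown under basal conditions without added stimulus; test concentration not given here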
[16] = basal HepG2 mitochondrial membrane potential changes, profiling panel, cell-based, JC-1 fluorescence, 24 h, 100 nL compound (AID 1167); settings: higher = more signal; note: test concentration not given here
[17] = basal 3T3-L1 adipocyte mitochondrial potential changes, profiling panel, cell-based, JC-1 fluorescence, 3T3-L1 adipocytes, 24 h, 100 nL compound (AID 1168); settings: JC-1 mitochondrial fluorescence, higher = more signal, called active from +8 up or from −8 down; note: test concentration not given here
[18] = basal RPMI8226 mitochondrial membrane potential changes, profiling panel, cell-based, JC-1 fluorescence, 24 h, 100 nL compound (AID 1169); settings: RPMI8226 myeloma, JC-1 mitochondrial potential fluorescence, higher = more signal; note: test concentration not given here
[19] = basal MM1S mitochondrial membrane potential changes, profiling panel, cell-based, JC-1 fluorescence, 24 h, 100 nL compound (AID 1170); settings: higher = more signal; note: test concentration not given here
[20] = A549 lung cancer cell viability effects, profiling panel, resazurin fluorescence, 24 h, PK04 Diversity Set (AID 1171); settings: higher = more signal, called active from +8 up or from −8 down; note: test concentration not given here

SMILES	z-score [1]	composite z-score [2]	z-score [3]	z-score [4]	z-score [5]	z-score [6]	z-score [7]	z-score [8]	z-score [9]	z-score [10]	z-score [11]	z-score [12]	z-score [13]	z-score [14]	z-score [15]	z-score [16]	z-score [17]	z-score [18]	z-score [19]	z-score [20]
C#CCN(CC=C(C)C)[C@H](CO)c1ccccc1	0.0373 (inactive)	0.213	-0.214 (inactive)	-1.3 (inactive)	-0.717 (inactive)	-2.12 (inactive)	1.22	-0.0535 (inactive)	-0.102 (inactive)	-1.84	-0.589	1.37	-0.7	0.0539	-1.2	-1.16	0.27 (inactive)	-0.383	0.471	-0.665 (inactive)
CC(C)(C)OC(=O)CC[C@@]1(C(=O)NCCN2CCOCC2)N=C(c2ccc(OCCCO)cc2)O[C@@H]1c1ccccc1N=[N+]=[N-]	0.0974 (inactive)	0.266	31.4 (active)	28 (active)	3.73 (inactive)	5.67 (inactive)	-0.249	-2.91 (inactive)	0.765 (inactive)	-1.73	1.2	0.698	1.33	-0.849	-0.187	0.749	1.66 (inactive)	-0.993	-0.339	-0.492 (inactive)
COCCOC(=O)N1C(=O)[C@@]2(c3cc(C#CC4=CCCCC4)ccc31)[C@H](C(=O)Nc1nc3ccccc3s1)[C@H]1C(=O)O[C@H](c3ccccc3)[C@H](c3ccccc3)N1[C@@H]2c1ccccc1OCCO	0.687 (inactive)	1.43	2.84 (inactive)	0.926 (inactive)	-0.0917 (inactive)	0.436 (inactive)	1.93	0.102 (inactive)	0.056 (inactive)	-1.83	-0.812	2.14	-0.789	-1.59	-2.27	-2.7	-0.2 (inactive)	-0.849	-1.29	0.163 (inactive)
COCCOC(=O)N1C(=O)[C@@]2(c3cc(C#Cc4ccc(OC)cc4)ccc31)[C@H](c1ccccc1OCCO)N1[C@H](c3ccccc3)[C@H](c3ccccc3)OC(=O)[C@H]1[C@@H]2C(=O)N1CCN(c2ncccn2)CC1	0.148 (inactive)	0.118	3.79 (inactive)	3.04 (inactive)	1.3 (inactive)	1.76 (inactive)	-0.133	0.978 (inactive)	-0.00787 (inactive)	0.882	0.204	-0.226	0.348	-0.653	0.149	0.356	2.41 (inactive)	-0.72	-1.37	-0.692 (inactive)
O=C1[C@H]2C=C(Br)[C@H](C[C@@H]2OCCCCO)[C@@]12CO2	-1.11 (inactive)	0.0911	1.31 (inactive)	0.317 (inactive)	1.17 (inactive)	-0.0393 (inactive)	-0.401	0.45 (inactive)	0.602 (inactive)	0.188	-0.0982	-1.26	-0.141	-0.723	-2.13	-1.48	0.026 (inactive)	-0.88	-0.147	-0.621 (inactive)
C=CCC(OC(C)=O)[C@@H]1[C@@H](N(Cc2ccc(-c3ccccc3)cc2)C(=O)Cc2ccc(F)cc2)c2cc(OCCCO)ccc2N1C(=O)c1ccc(-c2ccccc2)cc1 (stereo not given in full)	2.08 (inactive)	-0.0193	0.66 (inactive)	-0.221 (inactive)	-0.567 (inactive)	-0.154 (inactive)	1.26	-1.49 (inactive)	0.414 (inactive)	0.263	-0.861	0.779	1.87	0.784	1.16	3.77	1.54 (inactive)	-0.714	-0.725	1.67 (inactive)
Cc1ccc(S[C@]2(C(=O)NC(C)C)CC(=O)N(Cc3ccccc3Cl)[C@@H]2c2ccc(CO)cc2I)cc1	-0.462 (inactive)	0.0023	11.2 (active)	1.44 (inactive)	0.681 (inactive)	0.377 (inactive)	-0.487	0.769 (inactive)	-1.51 (inactive)	0.183	-0.0542	-0.05	-0.125	-2.71	-1.58	-1.08	-0.443 (inactive)	-0.195	-1.6	1.11 (inactive)
CCOC(=O)C[C@H]1[C@H](OC(=O)Cc2ccc3c(c2)OCO3)[C@@H](NC(=O)c2ccc3ccccc3c2)c2cc(OCCCO)ccc2N1C(=O)c1ccccc1	1.87 (inactive)	0.0479	4.03 (inactive)	0.522 (inactive)	-0.552 (inactive)	0.26 (inactive)	0.0043	-0.363 (inactive)	0.321 (inactive)	-2.56	1.38	-0.377	0.778	-0.41	-0.377	1.27	1.14 (inactive)	0.621	-0.334	0.859 (inactive)
COCCOC(=O)N1C(=O)[C@@]2(c3cc(C#CCCO)ccc31)[C@H](C(=O)N1CCN(c3ncccn3)CC1)[C@H]1C(=O)O[C@H](c3ccccc3)[C@H](c3ccccc3)N1[C@@H]2c1ccccc1OCCO	1.21 (inactive)	0.157	2.63 (inactive)	1.14 (inactive)	0.288 (inactive)	0.761 (inactive)	0.69	1.45 (inactive)	1.29 (inactive)	0.437	0.703	0.701	-0.51	0.135	-0.192	0.107	0.675 (inactive)	-0.324	-1.15	1.79 (inactive)
CN1C(=O)C2C=CC(C(O)C3=C[C@H]4C[C@@H](C3)C4(C)C)N(Nc3ccccc3)C2C1=O (stereo not given in full)	-0.318 (inactive)	0.202	0.451 (inactive)	0.69 (inactive)	-0.0209 (inactive)	0.852 (inactive)	-0.776	-0.945 (inactive)	-3.91 (inactive)	-2.99	-0.456	-0.893	-0.0728	-2.52	-0.724	-1.75	-0.209 (inactive)	-0.353	-0.39	0.0383 (inactive)
COCCOC(=O)N1C(=O)[C@@]2(c3cc(C#CC4(O)CCCCCC4)ccc31)[C@H](c1ccc(O)cc1)N1[C@H](c3ccccc3)[C@H](c3ccccc3)OC(=O)[C@H]1[C@@H]2C(=O)Nc1nc2ccccc2s1	-0.565 (inactive)	1.76	0.69 (inactive)	1.05 (inactive)	0.207 (inactive)	1.39 (inactive)	-0.502	1.75 (inactive)	0.507 (inactive)	1.07	0.3	0.974	0.702	-1.55	-1.47	-2.78	-1.11 (inactive)	-0.876	0.18	-0.006 (inactive)
CCCN1C(=O)[C@]2(CCS(=O)(=O)c3ccccc3)N=C(c3ccc(OCCCO)cc3)O[C@@H]2c2ccccc21	1.51 (inactive)	0.497	29.3 (active)	21.2 (active)	1.31 (inactive)	0.471 (inactive)	1.42	-1.5 (inactive)	-0.284 (inactive)	-1.17	1.27	1.86	-0.801	0.0361	-1.97	0.28	-0.494 (inactive)	-0.917	-1.28	-1.57 (inactive)
COc1ccc(C(O)C2C=CC3C(=O)NC(=O)C3N2Nc2ccccn2)cc1 (stereo not given)	-0.416 (inactive)	0.0622	0.539 (inactive)	0.874 (inactive)	-0.079 (inactive)	0.778 (inactive)	-0.449	-0.755 (inactive)	-2.56 (inactive)	-1.99	-0.483	-0.0402	-0.454	-0.632	0.202	-0.69	-0.0063 (inactive)	-0.143	0.0564	-0.582 (inactive)
C=C(C)C1C(=C)CN([C@H](CO)c2ccccc2)C1=O (stereo not given in full)	-1.08 (inactive)	-0.285	0.391 (inactive)	0.497 (inactive)	0.711 (inactive)	-0.0396 (inactive)	-0.272	1.98 (inactive)	0.998 (inactive)	-0.846	-0.488	0.783	-0.764	0.0188	-2.01	-0.113	0.113 (inactive)	-0.175	-0.761	1.02 (inactive)
C=CCNC(=O)[C@H]1[C@@H]2C(=O)O[C@@H](c3ccccc3)[C@@H](c3ccccc3)N2[C@@H](c2ccc(O)cc2)[C@]12C(=O)N(C(=O)OCCOC)c1ccc(C#CCNC(N)=O)cc12	-0.929 (inactive)	0.378	1.78 (inactive)	0.441 (inactive)	-0.627 (inactive)	0.0898 (inactive)	-0.272	1.28 (inactive)	0.291 (inactive)	0.383	-0.755	0.0896	0.264	-0.303	-0.479	-1.33	0.817 (inactive)	-0.294	0.179	-0.157 (inactive)
C=C(CCCC)/C(=C/C[C@@H](OC(C)=O)c1ccccc1OCCO)c1cnc2ccccc2c1	-0.19 (inactive)	0.082	21.1 (active)	4.29 (inactive)	1.96 (inactive)	1.39 (inactive)	0.132	-1.87 (inactive)	-1.61 (inactive)	-1.79	-0.865	1.79	-0.749	-2.72	-3.31	0.749	-1.17 (inactive)	-0.691	0.61	-1.21 (inactive)
C=CCOC(=O)[C@@H]1[C@H]2C(=O)O[C@H](c3ccccc3)[C@H](c3ccccc3)N2[C@H](c2ccc(OCCOC(=O)[C@@H]3C[C@@H]4C(=O)N[C@@H](CCCCN(C)C)C(=O)N4[C@@H]3c3ccc(O)cc3)cc2)[C@@]12C(=O)Nc1ccc(I)cc12	-0.193 (inactive)	-0.012	-1.43 (inactive)	0.997 (inactive)	3.77 (inactive)	0.374 (inactive)	-0.381	1.36 (inactive)	0.636 (inactive)	0.167	-0.303	-0.247	0.295	-0.7	-0.857	-1.93	-0.171 (inactive)	-0.95	-1.45	0.417 (inactive)
CC(C)(C)OC(=O)CC[C@]1(C(=O)NCC(O)CO)COC(c2ccc(OCCCO)cc2)=N1 (stereo not given in full)	-0.0886 (inactive)	0.149	5.77 (inactive)	0.645 (inactive)	0.639 (inactive)	0.619 (inactive)	0.0272	-2.16 (inactive)	-0.351 (inactive)	-0.519	0.208	-0.388	-0.665	-1.01	0.418	-0.76	0.176 (inactive)	0.527	-0.23	0.706 (inactive)
